Source: PubChem BioAssay
This is a sample that favours compounds with a hit; in the whole collection about 6.5% have one here.
VACV mCherry inh – qHTS for Stage-Specific Inhibitors of Vaccinia Orthopoxvirus: mCherry Reporter Primary qHTS; Vaccinia virus mCherry reporter infection, fluorescence; Potency, µM (top dose mostly 36.5 µM), hits mostly inhibitors; 0.63% of 310,000 active; AID 720579, 2013; calls by dose curve; tested in A549 cells; further: nearly all actives have a fitted effect of over 35% in size
FMDV antiviral – High Throughput Screening for Foot and Mouth Disease Virus Antivirals. FMDV antiviral cell-based qHTS. Potency, µM (series often up to 57.9 µM), actives largely listed as inhibitors. 1.2% of 410,000 active. AID 1159524, 2015; calls by dose curve; tested in HEK293T cells; further: read-out not given here; nearly all actives have a fitted effect of over 45% in size
Lassa entry inh – qHTS for Inhibitors of binding or entry into cells for Lassa Virus; Lassa virus pseudotype entry inhibition, cell reporter; Potency, µM (doses to about 37.9 µM), most hits filed as inhibitors; 1.2% of 300,000 active; calls by dose curve; tested in HEK293 cells; further: nearly all actives have a fitted effect of over 50% in size
Marburg entry inh – qHTS for inhibitors of binding or entry into cells for Marburg Virus | Marburg virus pseudotyped entry inhibition, cell reporter | Potency, µM (titrated, usually from 37.8 µM), hits mostly inhibitors | 1.8% of 300,000 active | AID 540276, 2011; calls by dose curve; tested in HEK293 cells
HCMV antiviral – qHTS Assay for inhibitors of the human cytomegalovirus (HCMV); HFF cells, HCMV-luciferase reporter, 72 h; hits give low values; activity change, negative = inhibition, % at 57.5 µM; 4.5% of 410,000 active; in the data active means activity change below about -60%; inconclusive means no clear call, values can overlap the other calls; inactive means above about -39%
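HFF cells seeded 16 h at 37C, treated with compounds, infected with luciferase-reporter HCMV at MOI 1 PFU/cell; luciferase read at 72 h post infection, normalized to buffer-only and Salinomycin controls.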
VACV Venus inh – qHTS for Stage-Specific Inhibitors of Vaccinia Orthopoxvirus: Venus Reporter Primary qHTS; Vaccinia virus Venus reporter expression, fluorescence; Potency, µM (highest dose often 36.5 µM), actives largely listed as inhibitors; AID 720580, 2013; 0.46% of 330,000 active; calls by dose curve; tested in A549 cells; further: nearly all actives have a fitted effect of over 30% in size
Numbers stand for hits; [ ] = dose if it differs, or a comment.

Screening CCCNc1nc2c(c(=O)n(C)c(=O)n2C)n1CCCc1ccccc1 returned FMDV antiviral inconclusive and HCMV antiviral inactive.
For O=C(c1ccccc1)c1c2c(cc3sc4ccccc4[n+]13)-c1cccc3cccc-2c13 the results were VACV mCherry inh inactive, FMDV antiviral 39.8µM, Lassa entry inh 14.6µM, Marburg entry inh inconclusive, HCMV antiviral -103.0 and VACV Venus inh inactive.
For O=C(Nc1ccc2c(c1)OCO2)c1cc(-c2ccc(O)cc2)on1 the results were VACV mCherry inh inactive, FMDV antiviral inactive, Lassa entry inh inactive, Marburg entry inh 7.9µM, HCMV antiviral inactive and VACV Venus inh inactive.
Cc1cc(C)c(NC(=O)C2CC(=O)N(C3CCCC3)C2)c(C)c1 (stereo not drawn) was read as FMDV antiviral inactive and HCMV antiviral -72.4.
Screening CCOc1cc(CNC(=O)c2ccc3nc(C(C)C)oc3c2)cc(OCC)c1OCC returned VACV mCherry inh inactive, FMDV antiviral inactive, Lassa entry inh inactive, HCMV antiviral inactive and VACV Venus inh inactive.
Screening C=CCNC(=S)NNC(=O)C(CCC(C)C)CC(C)(C)O (stereo not drawn) returned VACV mCherry inh inactive, FMDV antiviral inactive, Lassa entry inh inactive, Marburg entry inh inactive, HCMV antiviral -107.3 and VACV Venus inh inactive.
Cc1cccc2cc(C#N)c(NCCNS(=O)(=O)c3ccccc3)nc12 was read as VACV mCherry inh inactive, FMDV antiviral inactive, Lassa entry inh inactive, Marburg entry inh inconclusive, HCMV antiviral inactive and VACV Venus inh inactive.
`CN(C)CCCN(C(=O)c1ccc2c(c1)OCCO2)c1nc2ccc(Cl)cc2s1` gave HCMV antiviral inactive.
For O=C1CCC[C@H]2[C@@H](Cc3ccccc3)[C@@H](NCC3CCCCC3)CC[C@]23CCCN13 the results were HCMV antiviral inactive.
Screening COc1cc(OC)cc(-c2nnc(NC(=O)c3ccc4c(c3)OCCO4)o2)c1 returned FMDV antiviral inactive and HCMV antiviral -61.0.
Screening c1ccc2c(c1)Nc1ccncc1S2 returned VACV mCherry inh inconclusive, FMDV antiviral inactive, Lassa entry inh inactive, Marburg entry inh inactive, HCMV antiviral -71 and VACV Venus inh inactive.
Cc1cccc(N2CC(c3nc4ccccc4n3CCC3CCCCC3)CC2=O)c1 (stereo not drawn) was read as VACV mCherry inh inactive, FMDV antiviral inactive, Lassa entry inh inconclusive, Marburg entry inh inactive, HCMV antiviral inactive and VACV Venus inh inactive.
For COc1ccc(-n2cnc3c(sc4nc(N5CCOCC5)c5c(c43)CCCC5)c2=O)cc1 the results were VACV mCherry inh inactive, FMDV antiviral inconclusive, Lassa entry inh inconclusive, Marburg entry inh inactive, HCMV antiviral inactive and VACV Venus inh inactive.
Screening CCC(=O)N[C@@H]1c2ccccc2C2(CCN(Cc3[nH]c4c(Cl)cccc4c3C)CC2)[C@H]1OC returned VACV mCherry inh inactive, FMDV antiviral inactive and VACV Venus inh inactive.
Cc1ccc(NCc2cccnc2)cc1 was read as FMDV antiviral inactive, Lassa entry inh inactive, Marburg entry inh inactive, HCMV antiviral inactive and VACV Venus inh inactive.
OCc1ccccc1SSc1ccccc1CO was read as VACV mCherry inh inactive[7.34 µM], FMDV antiviral inactive, Lassa entry inh inconclusive, Marburg entry inh inactive, HCMV antiviral -98 and VACV Venus inh inactive[7.34 µM].
Screening CCC(=O)OCC(=O)Nc1ccc2c(c1)OCO2 returned VACV mCherry inh inactive, FMDV antiviral inactive, Lassa entry inh inactive, Marburg entry inh inactive, HCMV antiviral inactive and VACV Venus inh inactive.
For C#Cc1ccc(NC(=O)C2(C)CCN2C(=O)Cc2ccc(C(C)(C)C)cc2)cc1 (stereo not drawn) the results were VACV mCherry inh inactive, FMDV antiviral inconclusive, HCMV antiviral -83 and VACV Venus inh inactive.
For COc1ccc(CNC(=O)c2cc3c(=O)n(Cc4ccc(OC)cc4)ccc3nc2C)cc1 the results were VACV mCherry inh inactive, FMDV antiviral inactive, Lassa entry inh inactive, HCMV antiviral -75 and VACV Venus inh inactive.
For COc1cccc(CNC(=O)CN2c3cccc4cccc(c34)S2(=O)=O)c1 the results were VACV mCherry inh inactive, FMDV antiviral inactive, Lassa entry inh inactive, Marburg entry inh inconclusive, HCMV antiviral -88.3 and VACV Venus inh inactive.
